According to PubChem BioAssay AID1159580 (chemical genetic matrix, 2015):
“And” between values parts separate entries of the source, which are not always exact repeats. Identical values can stand only once. Screen size: about 5,500 compounds; about 2,000 (36%) were called active. Roughly 18% stayed inconclusive and do not appear here. No stated cut-off is given here; in the data, active means normalized growth mostly below about 0.91 (no sharp cut-off); inconclusive means no clear call, values can overlap the other calls; inactive means mostly above about 0.92. Some of the results follow.

Test: chemical genetic growth profiling, strain panel (AID 1159580);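 further: tested at 20 µM; growth read once vehicle control cultures reached saturation at 30 °C; 1 = growth at the plate median or of vehicle wells; lower values mean less growth of the strain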
Conditions: S. cerevisiae deletion strains, growth OD

Measured: normalized growth

COC1C(O)C(O)C(O)[C@@H](O)C1O (some centres undefined)
inactive: locus YAL013W, strain DEP1, hits give low values 1.01 | locus YAL021C, strain ccr4, hits give low values 0.967 | locus YAL026C, strain drs2, hits give low values 0.978 | locus YAL030W, strain snc1, hits give low values 0.976 | locus YBL061C, strain skt5, hits give low values 0.971 | locus YBR009C, strain hhf1, hits give low values 0.98 | locus YBR021W, strain FUR4, hits give low values 1.03 | locus YBR023C, strain chs3, hits give low values 0.966 | locus YBR171W, strain sec66, hits give low values 0.978 | locus YBR229C, strain ROT2, hits give low values 1.01 | locus YBR231C, strain swc5, hits give low values 0.978 | locus YBR279W, strain paf1, hits give low values 0.982 | locus YCL011C, strain gbp2, hits give low values 0.976 | locus YCL016C, strain dcc1, hits give low values 0.968 | locus YCL029C, strain bik1, hits give low values 1.02 | locus YCL061C, strain MRC1, hits give low values 0.97 | locus YCL069W, strain vba3, hits give low values 0.98 | locus YCR088W, strain abp1, hits give low values 0.976 | locus YDL005C, strain med2, hits give low values 0.949 | locus YDL035C, strain GPR1, hits give low values 1.02 | locus YDL074C, strain BRE1, hits give low values 1.06 | locus YDL101C, strain DUN1, hits give low values 1.01 | locus YDL134C, strain PPH21, hits give low values 1 | locus YDL185W, strain tfp1, hits give low values 1.01 | locus YDL192W, strain arf1, hits give low values 1.03 | locus YDR001C, strain nth1, hits give low values 0.964 | locus YDR069C, strain doa4, hits give low values 0.981 | locus YDR101C, strain arx1, hits give low values 1.04 | locus YDR137W, strain rgp1, hits give low values 0.98 | locus YDR150W, strain NUM1, hits give low values 1.01 | locus YDR159W, strain sac3, hits give low values 1.06 | locus YDR162C, strain NBP2, hits give low values 1.01 | locus YDR195W, strain ref2 1.01 | locus YDR297W, strain sur2, hits give low values 0.977 | locus YDR318W, strain mcm21, hits give low values 1.02 | locus YDR334W, strain swr1, hits give low values 0.966 | locus YDR335W, strain msn5, hits give low values 0.972 | locus YDR388W, hits give low values 1.02 | locus YDR392W, strain spt3, hits give low values 0.909 | locus YDR502C, strain sam2, hits give low values 1.05 | locus YEL003W, strain gim4, hits give low values 0.974 | locus YEL037C, strain rad23, hits give low values 0.968 | locus YEL061C, strain CIN8 (second series), hits give low values 0.971 | locus YEL061C, strain CIN8, hits give low values 1.01 | locus YER015W, strain faa2, hits give low values 0.984 | locus YER016W, strain bim1, hits give low values 0.977 | locus YER110C, hits give low values 1.02 | locus YER111C, strain swi4, hits give low values 0.961 | locus YER155C, strain BEM2 (second series), hits give low values 0.971 | locus YER155C, strain BEM2, hits give low values 1.01 | locus YER167W, strain BCK2, hits give low values 1.01 | locus YFR010W, strain ubp6, hits give low values 0.951 | locus YGL078C, strain dbp3, hits give low values 1.02 | locus YGL086W, strain mad1, hits give low values 1.05 | locus YGL167C, strain pmr1, hits give low values 0.977 | locus YGL173C, strain kem1, hits give low values 0.964 | locus YGL227W, strain vid30, hits give low values 0.973 | locus YGL240W, strain doc1, hits give low values 1 | locus YGL248W, strain PDE1, hits give low values 1.01 | locus YGL253W, strain hxk2, hits give low values 0.966 | locus YGR078C, strain PAC10, hits give low values 1 | locus YGR135W, strain pre9, hits give low values 1.01 | locus YGR252W, strain gcn5, hits give low values 0.972 | locus YHR013C, strain ard1, hits give low values 0.948 | locus YHR027C, strain rpn1, hits give low values 0.999 | locus YHR030C, strain SLT2, hits give low values 0.999 and 0.933 | locus YHR079C, strain IRE1 (second series), hits give low values 1.03 | locus YHR079C, strain IRE1, hits give low values 0.925 | locus YHR094C, strain hxt1, hits give low values 1.04 | locus YHR129C, strain ARP1, hits give low values 1.01 | locus YHR142W, strain chs7, hits give low values 0.928 | locus YHR200W, strain rpn10, hits give low values 1.03 | locus YIL066C, strain RNR3, hits give low values 1.01 | locus YIL073C, strain SPO22, hits give low values 1.09 | locus YIL125W, strain kgd1, hits give low values 1.01 | locus YIR030C, strain dcg1, hits give low values 1.02 | locus YJL092W, strain hpr5, hits give low values 0.975 | locus YJL095W, strain BCK1 (second series), hits give low values 0.975 | locus YJL095W, strain BCK1, hits give low values 1 | locus YJL115W, strain asf1, hits give low values 0.971 | locus YJL129C, strain trk1, hits give low values 0.938 | locus YJL134W, strain LCB3, hits give low values 0.999 | locus YJL154C, strain vps35, hits give low values 0.964 | locus YJL164C, strain tpk1, hits give low values 0.974 | locus YJL166W, strain qcr8, hits give low values 0.98 | locus YJL168C, strain set2, hits give low values 1.02 | locus YJL187C, strain SWE1 (second series), hits give low values 1.01 | locus YJL187C, strain SWE1, hits give low values 0.977 | locus YJR043C, strain POL32, hits give low values 0.989
